High-throughput results from PubChem.
aSyn UTR act: Activators via SNCA 5'UTR binding, MLPCN. alpha-synuclein 5'UTR reporter, activators screen. activity score, % (tested at 7.5 µM), hits read low. hit rate 7.1% among 300,000. AID 1814, 2009; in the data active = activity score below about -60%
* hit, by the source's call. These entries were drawn from the full list.

SMILES	aSyn UTR act
CC(C)(C)C(=O)NC(=S)NNC(=O)c1sc2ccccc2c1Cl	89
CCOc1ccc(C(=O)Cn2cnc3ccccc3c2=O)cc1	-94*
CCCc1nnc(NC(=O)c2c(O)c3c([nH]c2=O)CCCC3)s1	-75*
CC(Oc1ccccc1)C(=O)NC1=NCCS1 (stereo unspecified)	-108*
O=C(NNC(=S)Nc1ccccc1)c1cccc(Br)c1	-95*
Cn1c(SCC(=O)c2ccccc2)nnc1-c1cnccn1	-67*
COC(=O)[C@@H]1CCCN1C(=O)CCc1nnc(CCC2CCCCC2)o1	-116*
C/C(N)=C(/C#N)C(=O)CSc1nc2ccccc2[nH]1	-115*
CCOc1ccc(NC(=O)N2CCC(c3nc4ccccc4[nH]3)CC2)cc1	-71*
CCN(/C=N/c1sc2c(c1C#N)CCCCC2)CC	-142*
c1ccc(Nc2nc(NCc3ccco3)c3ccccc3n2)cc1	-67*
CCc1cccc2c(C(=O)COC(=O)c3ccccc3)c[nH]c12	-186*
COc1ccc2sc(NC(=O)CC(C)C)nc2c1	-120*
COc1ccccc1CCNC(=O)c1nc(-c2cccs2)no1	-93*
